Screens as filed in PubChem.
Shiga toxin inh = blocks Shiga toxin action in Vero cells; Vero cells, Shiga toxin protein synthesis inhibition reporter; inhibition, % at 38.7 µM; actives 9.2% (n = 290,000); AID 2315; in the data active = inhibition mostly above about 28%, no sharp cut-off; inactive = mostly below about 43%; note: 0% is about no effect
Vaccinia mCherry = vaccinia inhibition (mCherry reporter) | Vaccinia virus mCherry reporter infection, fluorescence | Potency, µM (doses to about 36.5 µM), without a hit: at the highest dose activity change, negative = inhibition, usual class: inhibitors | actives 0.63% (n = 310,000) | AID 720579; calls by dose curve; tested in A549 cells; note: potency is the fitted concentration of half-maximal effect; % is set by controls: 0 for no effect and ±100 for the full control effect; nearly all actives have a fitted effect of over 35% in size
CHX counter = affects cycloheximide protein synthesis inhibition readout, counter-screen; actives 12% (n = 300,000); cell reporter, cycloheximide protein synthesis inhibition counterscreen; max response, %; in the data active = max response mostly above about 13%, no sharp cut-off; inactive = mostly below about 14%; note: read at 38.3 µM for the half of the compounds with a filed dose; 0% is about no effect
LASV entry inh = blocks Lassa virus binding to or entry into cells | Potency, µM (top dose mostly 37.9 µM), inactives show at the highest dose activity change, negative = inhibition, actives largely listed as inhibitors | Lassa virus pseudotype entry inhibition, cell reporter | actives 1.2% (n = 300,000); calls by dose curve; tested in HEK293 cells; note: potency is the fitted concentration of half-maximal effect; % is set by controls: 0 for no effect and ±100 for the full control effect; nearly all actives have a fitted effect of over 50% in size
Marburg entry inh = blocks Marburg virus binding to or entry into cells | Marburg virus pseudotyped entry inhibition, cell reporter | Potency, µM (titrated, usually from 37.8 µM), for the others: at the highest dose activity change, negative = inhibition, hits mostly inhibitors | actives 1.8% (n = 300,000) | AID 540276; calls by dose curve; tested in HEK293 cells; note: potency is the fitted concentration of half-maximal effect; % is set by controls: 0 for no effect and ±100 for the full control effect
Vaccinia Venus = inhibitors of vaccinia virus (Venus reporter). Vaccinia virus Venus reporter expression, fluorescence. Potency, µM (series often up to 36.5 µM), inactives show top-dose activity change, negative = inhibition, actives largely listed as inhibitors. actives 0.46% (n = 330,000). AID 720580; calls by dose curve; tested in A549 cells; note: potency is the fitted concentration of half-maximal effect; % is set by controls: 0 for no effect and ±100 for the full control effect; nearly all actives have a fitted effect of over 30% in size
* marks the source's active call; other numbers are inactive results; [ ] = remark or other dose. The sample as a whole holds a higher share of hits than the screen did.

`COc1ccc(-c2cc(C(=O)NCCN3CCOCC3)no2)cc1OC` gave Shiga toxin inh -1, Vaccinia mCherry -13%, CHX counter -5, LASV entry inh 4%[46.1 µM], Marburg entry inh 23%[46.1 µM] and Vaccinia Venus -5%.
CCc1ccccc1NC(=O)c1cccc(NC(=O)/C=C/c2ccco2)c1 was read as Shiga toxin inh 105*, Vaccinia mCherry -4%, CHX counter 69*, LASV entry inh -7%, Marburg entry inh -24% and Vaccinia Venus -26%.
c1coc(CNc2nc[n+]3c4c2ncn4CC3)c1 was read as Vaccinia mCherry -12% and Vaccinia Venus -8%.
Screening CCc1ccc(C(=O)CC2(O)C(=O)N(Cc3ccc(C)cc3)c3ccccc32)cc1 (centres undefined) returned Vaccinia mCherry -4%[7.34 µM], LASV entry inh inconclusive, Marburg entry inh -11%[46.1 µM] and Vaccinia Venus -6%[7.34 µM].
`O=C(C1CCCCC1)N(Cc1cccnc1)c1nc2ccc(F)cc2s1` gave Vaccinia mCherry inactive, LASV entry inh inconclusive and Vaccinia Venus -16%.
For CN(C)c1ccc(C(C(=O)NCc2ccccc2)N(Cc2ccco2)C(=O)c2snc(C(N)=O)c2N)cc1 (centres undefined) the results were Shiga toxin inh -5, Vaccinia mCherry -27%, CHX counter -2, LASV entry inh inconclusive, Marburg entry inh inconclusive and Vaccinia Venus 4%.
`O=[N+]([O-])c1ccc(-c2ccc(S(=O)(=O)NCCN3CCCC3)cc2)cc1` gave Shiga toxin inh -13, Vaccinia mCherry -47%, CHX counter -2, LASV entry inh inconclusive, Marburg entry inh 18µM* and Vaccinia Venus -19%.
For COc1cc(/C=N/N=C(/N)c2nonc2N)cc(Br)c1OCc1cccc(C)c1 the results were Shiga toxin inh 23, CHX counter 21*, LASV entry inh -2% and Marburg entry inh inconclusive.
`Cc1nc2c(=O)n(C)c(=O)[nH]c2n1Cc1ccccc1` gave Shiga toxin inh 20, CHX counter 37*, LASV entry inh 3% and Marburg entry inh 22%.
For Cc1ccc2nc(SCC(=O)N3c4ccccc4CC3C)c(C)cc2c1 (centres undefined) the results were Shiga toxin inh -4, CHX counter 18, LASV entry inh 1%, Marburg entry inh 14% and Vaccinia Venus -22%.
CCC(Sc1ncccc1C(=O)Oc1ccccc1Cl)C(=O)Nc1ccccc1OC (centres undefined) was read as Vaccinia mCherry -2%, LASV entry inh 24%[46.1 µM] and Vaccinia Venus -4%.
Screening c1ccc(Cc2nc3ccccc3[nH]2)cc1 returned Shiga toxin inh -3, Vaccinia mCherry inactive, CHX counter -3 and Vaccinia Venus -11%.
Screening CCOC(=O)c1[nH]c2ccccc2c1NC(=O)CC returned Shiga toxin inh -9, Vaccinia mCherry inactive, CHX counter -5 and Vaccinia Venus -10%.
For O=C(CSCCc1ccccn1)Nc1ccccn1 the results were Shiga toxin inh 9, CHX counter 15*, LASV entry inh 16%, Marburg entry inh -5% and Vaccinia Venus -11%.
`O=C1/C(=C\c2ccc3c(c2)OCO3)CCC/C1=C/c1ccc2c(c1)OCO2` gave Shiga toxin inh 50, CHX counter 7, LASV entry inh 8%, Marburg entry inh 9% and Vaccinia Venus -14%.
Screening Cc1ccc(-n2ccn(CC(=O)NCCc3ccccc3)c(=O)c2=O)cc1C returned Shiga toxin inh 18, Vaccinia mCherry -11%, CHX counter 33*, LASV entry inh 14%[46.1 µM] and Vaccinia Venus -8%.
For Cc1ccccc1C(=O)Nc1ccc2c(c1)nc(CCNC(=O)c1ccco1)n2C the results were Shiga toxin inh 5 and CHX counter -2.
For COC(=O)CNC(=S)NC(=O)c1ccc(C(C)(C)C)cc1 the results were Shiga toxin inh 78*, CHX counter 32*, LASV entry inh -6% and Marburg entry inh -32%.
For CCCCC(=O)Nc1ccccc1C(=O)OCc1cc(=O)n2nc(C3CCCCC3)sc2n1 the results were Vaccinia mCherry -15%, LASV entry inh 15%[46.1 µM] and Vaccinia Venus -7%.
`O=C(Nc1nc2c(F)cc(F)cc2s1)C1CC(=O)N(Cc2ccco2)C1` (centres undefined) gave Shiga toxin inh 47, Vaccinia mCherry -4%, CHX counter 24* and Vaccinia Venus -2%.
